Test results: PubChem BioAssay (NCATS)
Records with an inconclusive call do not appear. Calls of active or inactive are those of the source. The call rests on the fitted dose curve; in most records, active means well fitted curve in the direction sought with a large enough effect; inconclusive means small, poorly fitted or top-dose-only effect, or another doubt; inactive means no such curve, though single readings can be large; an effect the other way counts as inactive or inconclusive.

Experiments:
[1] = target: Rap guanine nucleotide exchange factor 3 (Homo sapiens) (UniProt O95398); test: Confirmatory qHTS for antagonist of cAMP-regulated guanine nucleotide exchange factor 3 (EPAC1) (AID 1645880); settings: EPAC1 Rap1B-BODIPY-GDP exchange, fluorescence; activity, negative = inhibition: at 115 µM (top of the series); further: nearly all actives have a fitted effect of over 55% in size;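 on activity, negative = inhibition: plate controls were DMSO only for no effect and full effect of the ATA control for full effect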
Rap guanine nucleotide exchange factor 3 (Homo sapiens), sequence (O95398 whole entry, looked up): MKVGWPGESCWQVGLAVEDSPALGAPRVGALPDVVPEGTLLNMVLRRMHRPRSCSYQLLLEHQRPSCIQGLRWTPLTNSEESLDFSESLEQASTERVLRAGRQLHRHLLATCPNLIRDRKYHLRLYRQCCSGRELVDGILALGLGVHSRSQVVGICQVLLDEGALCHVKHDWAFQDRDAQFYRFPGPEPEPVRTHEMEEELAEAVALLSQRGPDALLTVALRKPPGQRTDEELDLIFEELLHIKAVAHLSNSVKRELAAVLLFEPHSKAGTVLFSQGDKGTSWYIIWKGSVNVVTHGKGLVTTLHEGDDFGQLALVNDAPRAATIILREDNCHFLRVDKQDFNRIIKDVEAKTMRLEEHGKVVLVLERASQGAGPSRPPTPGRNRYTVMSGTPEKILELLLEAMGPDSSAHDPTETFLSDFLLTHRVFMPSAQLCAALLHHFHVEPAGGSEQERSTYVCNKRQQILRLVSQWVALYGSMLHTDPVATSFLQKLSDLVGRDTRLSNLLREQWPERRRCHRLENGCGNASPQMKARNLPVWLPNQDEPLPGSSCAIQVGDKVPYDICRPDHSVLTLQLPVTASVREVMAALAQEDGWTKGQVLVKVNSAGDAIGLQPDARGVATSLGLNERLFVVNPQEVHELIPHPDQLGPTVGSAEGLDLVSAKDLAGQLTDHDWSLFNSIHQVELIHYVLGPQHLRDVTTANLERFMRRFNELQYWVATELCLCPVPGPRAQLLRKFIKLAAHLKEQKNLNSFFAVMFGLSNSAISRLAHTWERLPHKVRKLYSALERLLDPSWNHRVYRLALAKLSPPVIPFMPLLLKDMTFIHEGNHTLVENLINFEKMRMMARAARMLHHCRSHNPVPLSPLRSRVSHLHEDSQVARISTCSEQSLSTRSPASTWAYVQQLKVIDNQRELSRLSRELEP
Outline: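 Nucleotide exchange uses 100 nM EPAC1, 250 nM RAP1B-BODIPY-GDP and 50 uM GDP, with compounds in a concentration-titration series. After 5 min at room temperature, fluorescence (480 nm ex/540 nm em) is read every 5 min for 30 min. Data are normalized to control ATA and DMSO.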

[2] = target: Rap guanine nucleotide exchange factor 3 (Homo sapiens) (UniProt O95398); test: Confirmatory qHTS for agonist of cAMP-regulated guanine nucleotide exchange factor 3 (EPAC1) (AID 1645881); further: nearly all actives have a fitted effect of over 75% in size;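 on activation: EPAC1 catalysed release of BODIPY-GDP from Rap1B seen as fluorescence loss; 100% = effect of cAMP agonist control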
[3] = target: Rap guanine nucleotide exchange factor 4 (Homo sapiens) (UniProt Q8WZA2); test: Confirmatory qHTS for agonist of cAMP-regulated guanine nucleotide exchange factor 4 (EPAC2) (AID 1645884);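 further: nucleotide exchange releases bodipy-GDP from Rap1 and this lowers its fluorescence; nearly all actives have a fitted effect of over 65% in size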; on activation: on the % scale 0 is the no-effect control and ±100 the full control effect
Rap guanine nucleotide exchange factor 4 (Homo sapiens), sequence (Q8WZA2 whole entry, looked up): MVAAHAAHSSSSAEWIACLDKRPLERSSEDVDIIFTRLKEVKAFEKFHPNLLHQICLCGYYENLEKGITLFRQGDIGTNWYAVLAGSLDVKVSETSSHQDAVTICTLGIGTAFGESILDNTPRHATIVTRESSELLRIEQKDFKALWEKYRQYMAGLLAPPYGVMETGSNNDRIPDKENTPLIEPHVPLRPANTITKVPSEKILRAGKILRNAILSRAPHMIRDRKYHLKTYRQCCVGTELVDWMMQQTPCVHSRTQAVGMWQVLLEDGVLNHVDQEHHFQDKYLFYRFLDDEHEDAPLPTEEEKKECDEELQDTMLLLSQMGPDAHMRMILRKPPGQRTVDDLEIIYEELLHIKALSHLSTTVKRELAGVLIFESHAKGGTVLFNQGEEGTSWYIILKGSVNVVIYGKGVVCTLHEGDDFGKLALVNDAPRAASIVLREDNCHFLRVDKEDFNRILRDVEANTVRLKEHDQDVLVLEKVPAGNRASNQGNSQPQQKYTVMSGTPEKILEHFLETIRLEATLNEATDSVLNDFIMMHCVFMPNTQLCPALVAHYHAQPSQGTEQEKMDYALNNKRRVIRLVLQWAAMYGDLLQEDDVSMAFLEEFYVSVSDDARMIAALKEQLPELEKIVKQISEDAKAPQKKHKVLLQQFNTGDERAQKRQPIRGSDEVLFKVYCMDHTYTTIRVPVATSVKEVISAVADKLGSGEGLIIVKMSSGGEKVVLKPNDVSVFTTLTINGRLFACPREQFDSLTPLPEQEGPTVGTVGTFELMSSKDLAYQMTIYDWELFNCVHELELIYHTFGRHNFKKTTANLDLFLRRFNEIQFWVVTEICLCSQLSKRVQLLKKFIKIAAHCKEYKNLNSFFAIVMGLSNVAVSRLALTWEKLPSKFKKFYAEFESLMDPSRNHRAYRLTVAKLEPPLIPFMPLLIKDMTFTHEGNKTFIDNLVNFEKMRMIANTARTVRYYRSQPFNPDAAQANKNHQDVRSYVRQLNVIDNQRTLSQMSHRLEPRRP

[4] = target: Rap guanine nucleotide exchange factor 4 (Homo sapiens) (UniProt Q8WZA2); test: Confirmatory qHTS for antagonist of cAMP-regulated guanine nucleotide exchange factor 4 (EPAC2) (AID 1645885); further: nearly all actives have a fitted effect of over 25% in size
[5] = target: Rap guanine nucleotide exchange factor 3 (Homo sapiens) (UniProt O95398); test: Counterscreen qHTS for agonist of cAMP-regulated guanine nucleotide exchange factor 3 (EPAC1) (AID 1645889); further: nearly all actives have a fitted effect of over 40% in size; on activation: % of control where 0% means no effect
Outline: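 Rap1B-BODIPY-GDP 250 nM + GDP 50 uM; cpds 7-pt, final 9.74 nM–152 uM (activator mode) or from 7.32 nM upwards (inhibitor mode); RT; FI 480/540 nm at 5 and 30 min, then ± cAMP, reread.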
Potency means the concentration at half of the fitted maximal effect.

C/C=C/C(=O)Nc1cccc(C2=NOC3(C2)C[C@@H](C(N)=O)N(C(=O)/C(C)=C/C)C3)c1 (stereo not given in full)
inactive: Potency [1] | Potency [2] | Potency [3] | Potency [4] | Potency [5]

O=C(CSc1nnnn1-c1ccccc1)Nc1ccc(Cl)cn1
inactive: Potency [1] | Potency [2] | Potency [3] | Potency [4] | Potency [5]

Cc1cc(C)c(Nc2cc(S(=O)(=O)O)c(N)c3c2C(=O)c2ccccc2C3=O)c(C)c1
active: Potency [1] 30.1 µM | Potency [4] 75.7 µM
inactive: Potency [2] | Potency [3] | Potency [5]

COc1ccccc1CNC(=O)C1(C)CCN1Cc1ccc(OC(F)(F)F)cc1 (stereo not given)
active: Potency [1] 67.5 µM | Potency [4] 53.6 µM
inactive: Potency [2] | Potency [3] | Potency [5]

O=S(=O)(O)c1cc(O)c(N=Nc2ccc(O)cc2O)c2ccccc12
inactive: Potency [2] | Potency [3] | Potency [5]
active: Potency [1] 37.9 µM | Potency [4] 21.3 µM

Cn1cc([C@]2(O)C(=O)Nc3ccc(OC(F)(F)F)cc32)c2ccccc21
inactive: Potency [1] | Potency [2] | activation [3] 14.8% [at 17.1 µM, percent relative to cAMP agonist control] | Potency [4] | activation [5] 32.2% [at 30.8 µM]

COC(=O)CSc1ncnc2scc(-c3ccccc3)c12
inactive: Potency [1] | Potency [2] | activation [3] -0.952% [at 17.1 µM, percent relative to cAMP agonist control] | Potency [4] | activation [5] 5.38% [at 30.8 µM]

COc1cc(NC(=O)c2ccnc(N)c2)cc(C(=O)Nc2cccc(C(F)(F)F)c2)c1
inactive: Potency [2] | Potency [3] | Potency [4] | Potency [5]
active: Potency [1] 42.6 µM

Cc1ccc(S(=O)(=O)NC2CC(=O)N(c3ccc4c(c3)OCCO4)C2)cc1 (stereo not given)
inactive: Potency [1] | Potency [2] | activation [3] 3.34% [at 17.1 µM, percent relative to cAMP agonist control] | Potency [4] | activation [5] 22.6% [at 30.8 µM]

Cc1cc(Nc2ncc(Cl)cc2Cl)n(-c2ccccc2C)n1
active: Potency [4] 16.9 µM
inactive: Potency [1] | Potency [2] | Potency [3] | Potency [5]

CCN1CCc2c(sc(NC(=O)c3ccc(S(=O)(=O)N4CCCCCC4)cc3)c2C(=O)NC)C1
inactive: Potency [1] | Potency [2] | Potency [3] | Potency [4] | Potency [5]

CC(C)(C)c1c(Cl)c(O)c(-c2ccccc2)c(=O)n1-c1ccccc1
active: Potency [1] 23.9 µM
inactive: Potency [2] | Potency [3] | Potency [4] | Potency [5]

CC(=O)c1cc(CC(=O)N2CCc3c([nH]c4ccccc34)C2c2ccccn2)cs1 (stereo not given)
inactive: Potency [1] | Potency [2] | Potency [3] | Potency [4] | Potency [5]

COc1cc(NS(=O)(=O)c2cc3[nH]c(=O)c(=O)[nH]c3cc2C)cc(OC)c1OC
inactive: Potency [1] | Potency [2] | activation [3] 2.04% [at 17.1 µM, percent relative to cAMP agonist control] | Potency [4] | activation [5] 12.2% [at 30.8 µM]

COc1ccc(/C=N/N=C2/C(=O)Nc3ccccc32)cc1O
inactive: Potency [1] | Potency [2] | activation [3] 6.47% [at 17.1 µM, percent relative to cAMP agonist control] | Potency [4] | activation [5] 36.3% [at 30.8 µM]

CC(C)CC1C(=O)N(Cc2cn(Cc3ccco3)nn2)CCS(=O)(=O)N1Cc1ccc(-c2ccc(F)cc2)cc1 (stereo not given)
inactive: Potency [2] | Potency [3] | Potency [5]
active: Potency [1] 84.9 µM | Potency [4] 21.3 µM

CC(C)Cn1c(SC(C)C(=O)NCC2CCCO2)nc2ccc(Cl)cc2c1=O (stereo not given)
inactive: Potency [1] | Potency [2] | Potency [3] | Potency [5]
active: Potency [4] 5.36 µM

CC(C)(C)OC(=O)N1CCN(C(=O)c2[nH]c(C(F)(F)F)nc2-c2ccccc2)CC1
inactive: Potency [1] | Potency [2] | Potency [3] | Potency [4] | Potency [5]

COc1cc(OC)c(-c2c3cc(O)c(=O)cc-3oc3cc(O)c(O)cc23)cc1OC
inactive: Potency [1] | Potency [4]
active: Potency [2] 89.1 µM | Potency [3] 100 µM | Potency [5] 70.8 µM

COc1ccc(C2CCc3cc4c(cc3C2=NO)OCO4)cc1OC (stereo not given)
inactive: Potency [1] | Potency [2] | activation [3] 6.77% [at 17.1 µM, percent relative to cAMP agonist control] | Potency [4] | activation [5] 14.5% [at 30.8 µM]

Cc1ccc(NC(=O)Cn2nnc(-c3nc(-c4ccncc4)no3)c2N)c(C)c1
inactive: Potency [1] | Potency [2] | Potency [3] | Potency [4] | Potency [5]
